Compounds with a hit are over-represented: about 2.5% of the library has one in this group of screens.
aDG glyco act: increases alpha dystroglycan glycosylation | Pro5-aDG cells, alpha-DG glycosylation AlphaScreen (IIH6); 0% Pro5, 100% B10-LARGE cell signal | activation, % at 10 µM | 360,000 tested, 0.22% active;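 active = activation of at least 8% versus controls, or a plate z-score of at least 8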;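 note: Pro5 are CHO cells carrying HIG-tagged alpha-DG that lacks glycosylation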
DYRK1A inh: blocks rat Dyrk1A kinase activity. Q63470. ADP-Glo luminescence, NFATc1 peptide. inhibition, % at 12.5 µM. 310,000 tested, 0.43% active. AID 504441; in the data active = inhibition above about 50%;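 note: plate controls were vehicle with enzyme for no effect and no enzyme for full effect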
HSF1 inh: HSF1 inhibition; NIH3T3-HGL HSE-luciferase, MG132-induced, luminescence 8 h; active compounds read low; activity change, negative = inhibition, % at 7.5 µM (by protocol); 300,000 tested, 0.77% active; AID 2098;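 active = more than half of replicate wells show activity change below -50%, luminescence cut by over half; inconclusive = some wells, but at most half, below -50%; inactive = no replicate well below -50%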;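 note: luciferase reports HSF-1 transcriptional activity via heat shock element; 0% = median of DMSO wells and -100% = zero luminescence signal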
NPR2 activator: GC-B (human) receptor activation; P20594; HEK293-GC-B cells, CNP EC30, cGMP TR-FRET; 0% at EC30 CNP, 100% saturating CNP; activation, % at 10 µM; 370,000 tested, 0.11% active; AID 1920062;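 active = activation at 10 µM reaching about 35% in either raw or pattern-adjusted values, limit read from the data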
HSF1 activator: increases HSF-1 driven luciferase reporter signal | 300,000 tested, 1.7% active | AID 504408 | activation, % at 9 µM | NIH3T3-HGL HSF-1 luciferase reporter, MG132, 8 h; 100% = twice DMSO control signal;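 active = mean replicate activation of at least 50% with a set share of replicates each reaching 50%; inconclusive = only one of those two conditions met; inactive = mean below 50% and too few replicates reaching it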;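 note: 0% = median of the neutral control wells and 100% = twice that signal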
NPR1 activator: GC-A (human) enzyme activation; 370,000 tested, 0.14% active; AID 1671463; HEK293 GC-A cells, cGMP TR-FRET, EC30 ANP; 0% at EC30 ANP, 100% saturating ANP; P16066; activation, % at 10 µM; in the data active = activation above about 40%
Numbers without * were called inactive; ? = inconclusive; / = not tested or not shown.

SMILES	aDG glyco act	DYRK1A inh	HSF1 inh	NPR2 activator	HSF1 activator	NPR1 activator
CC(=O)c1cccc(NC(=O)c2ccc([N+](=O)[O-])o2)c1	1	/	45	-5	55*	0
C=CCn1c(SCC(=O)Nc2ncc(Cc3ccc(Br)cc3)s2)nnc1-c1ccncc1	0	6	-7	7	3	-3
COc1ccc(C2=NCCn3nc4cc([N+](=O)[O-])ccc4c32)cc1	0	6	-66*	-2	-74	-2
N[C@H](C(=O)N1CCC[C@@H]1C(=O)N1CCC2CCN(S(=O)(=O)c3ccccc3)CC21)c1ccccc1 (stereo partly specified)	/	/	/	-2	/	-1
Cc1ccc(C)c(NC(=O)CS(=O)(=O)c2cn(C)c3ccccc23)c1	0	/	29	-6	54*	-9
CCCOc1ccc(-c2nn(-c3ccccc3)cc2/C=C2\SC(N)=NC2=O)cc1	0	-5	-7	5	-3	14
CC1C(=O)N(Cc2cn(CCC3OCCCO3)nn2)CCS(=O)(=O)N1Cc1ccc(-c2ccc(Cl)cc2)cc1 (stereo unspecified)	1	/	/	-4	/	50*
Cn1c(C(=O)NCc2ccc3c(c2)OCO3)cc2sccc21	0	9	9	2	5	4
O=C(NCc1ccccc1)c1cccc(COc2ccc3c(c2)CCC3)c1	0	-3	-35	0	-35	0
Cc1ccc(NC(=O)CCSc2nnc(-c3ccco3)o2)cc1	0	-7	1	-7	-8	3
CCOC(=O)CSc1nnc(-c2ccc(Cl)cc2Cl)o1	0	2	-7	1	-6	67*
Cc1ccc(N2C(=O)C3C4C=CC(CNC(=S)Nc5ccc(Cl)cc5)(O4)C3C2=O)cc1 (stereo unspecified)	1	11	29	-1	55*	-1
O=C(NCCNC(=O)c1ccco1)c1ccc(Cl)c(Cl)c1	0	-3	3	-3	9	0
COC(=O)c1[nH]c2ccc(Br)cc2c1NC(=O)CN1CCCc2ccccc21	1	0	38	-8	57*	1
O=C1c2ccccc2C(=O)N1CCCCN(C(=O)c1cc([N+](=O)[O-])cc([N+](=O)[O-])c1)c1ccc(Cl)cc1	0	5	14	-3	25	-2
COCCCN1C(=O)c2[nH]nc(-c3ccccc3O)c2C1c1cccc(Cl)c1 (stereo unspecified)	0	-5	36	-17	71*	-19
CCCNCC(=O)Nc1sc2c(c1C(=O)Nc1c(C)n(C)n(-c3ccccc3)c1=O)CCCC2	0	/	/	0	/	1
COc1cccc(/C=N/NC(=O)CSc2nnc(C)n2-c2ccccc2)c1O	0	9	-1	0	-14	1
CC(Oc1ccc(Cl)cc1)/C(N)=N/O (stereo unspecified)	0	11	-5	0	2	1
Cc1ccccc1C(=O)N1CCN(c2ccc(NC(=O)c3ccc([N+](=O)[O-])o3)cc2)CC1	0	0	61	2	86*	-5
O=C(N/N=C/C(Br)=C\c1ccccc1)c1ccco1	0	-5	110	-4	108*	-3
CCC(=O)c1ccc(OCC(=O)Nc2ccccc2C(=O)N2CCCCC2)cc1	0	-3	-1	3	-5	0
O=C(NNC(=S)NC(=O)c1ccccc1)c1ccc(O)cc1	0	-2	4	-3	21	3
CCOc1ccc(NC(=O)c2ccccc2OCC(=O)c2ccccc2)cc1	0	-2	10	-11	-13	0
O=C(O)C1(Nc2ccc(Cl)cc2)CCCC1	0	4	/	3	/	1
O=C(Nc1ccccc1)N1CCN(Cc2ccc3c(c2)OCO3)CC1	0	-3	0	-7	6	-1
Cc1ccc(C(=O)/C=C/c2cn(CN3CCN(C)CC3)c3ccccc23)cc1	0	8	25	-4	60*	5
Cc1ccc(NC(=O)c2cc(NC(=O)c3ccco3)ccc2N2CCOCC2)cc1	0	5	-64*	8	-72	1
CC(=O)c1cccc(N(CC(=O)NC2CCCC2)C(=O)CNC(=O)c2cccs2)c1	0	0	-3	2	-16	-2
CCOC(=O)c1ccc(NC(=O)CCS(=O)(=O)c2ccc(Br)s2)cc1	0	4	48	-3	117*	-6
